The nature of assay [1]: Nuclear factor erythroid 2-related factor 2/antioxidant responsive element (Nrf2/ARE) small molecule agonists: qHTS cell viability counter screen in human keratinocytes (AID 1919968; active means well fitted curve in the direction sought with a large enough effect in the repeat runs; an effect the other way counts as inactive or inconclusive; further: nearly all actives have a fitted effect of over 55% in size; further: potency means the concentration at half of the fitted maximal effect). The method, boiled down: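 Cytotoxicity was multiplexed with the Nrf2/ARE luciferase assay in the same wells. Stably transfected HaCaT keratinocytes were treated with test compounds for 23 h at 37 C. Cell viability was then measured by CellTiter-Fluor fluorescence.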
(In general: In qHTS, concentration-response curves come from the screen itself.)

Assay [2] is described as follows: Nuclear factor erythroid 2-related factor 2/antioxidant responsive element (Nrf2/ARE) small molecule agonists: luciferase reporter gene qHTS assay in human keratinocytes (AID 1919969). Further: nearly all actives have a fitted effect of over 35% in size.
The target in assay [3] is Gonadotropin-releasing hormone receptor (Homo sapiens) (UniProt P30968). The assay can be described thus: Human gonadotropin-releasing hormone receptor (GnRHR) small molecule agonists, calcium flux assay in GnRHR-HEK293 cells (AID 1920063). Further: nearly all actives have a fitted effect of over 35% in size. In a few lines:
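Agonist activity was measured as intracellular calcium flux in HEK293 cells engineered to stably express human GnRHR. After dye loading for 1 hour at 37 C, compounds in DMSO were added and fluorescence was followed for 3 minutes.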
Background: A change in cytosolic calcium serves as a functional read-out for many receptors and channels.

The target in assay [4] is KiSS-1 receptor (Homo sapiens) (UniProt Q969F8). The assay can be described thus: Human kisspeptin (KISS1R) small molecule agonists, calcium flux assay in KISS1R-HEK293 cells (AID 1920064; active means well fitted curve in the direction sought with a large enough effect in the repeat runs; an effect the other way counts as inactive or inconclusive). In a few lines: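 Agonist activity is monitored as intracellular calcium rise in engineered HEK293 cells carrying human KISS1R. Cells are dye-loaded for 1 h at 37 C before compound addition, and fluorescence is recorded for 3 min.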
Chain of KiSS-1 receptor (Homo sapiens) (Q969F8 whole entry, looked up): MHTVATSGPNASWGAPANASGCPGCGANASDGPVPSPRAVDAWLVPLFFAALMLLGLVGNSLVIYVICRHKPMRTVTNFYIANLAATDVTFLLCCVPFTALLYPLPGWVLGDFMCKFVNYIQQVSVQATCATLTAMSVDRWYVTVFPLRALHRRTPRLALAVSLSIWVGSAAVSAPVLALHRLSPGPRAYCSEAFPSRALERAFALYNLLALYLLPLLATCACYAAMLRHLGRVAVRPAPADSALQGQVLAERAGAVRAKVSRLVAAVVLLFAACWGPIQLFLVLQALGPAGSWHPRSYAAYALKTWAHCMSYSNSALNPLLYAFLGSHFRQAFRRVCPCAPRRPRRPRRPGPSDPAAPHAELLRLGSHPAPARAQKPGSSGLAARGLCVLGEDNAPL

A short description of assay [5]: G protein-coupled receptor (GPCR) small molecule agonists, calcium flux assay: HEK293 wild type cell line counter screen (AID 1920065). In a few lines: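 Seed cells, incubate 18 h (37 C, 5% CO2); add calcium dye, 1 h at 37 C; pin-transfer compounds, ATP control or DMSO; read fluorescence 480/540 nm each second for 3 min.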
Assay [6] in a line: p53 small molecule agonists, cell-based qHTS assay with human liver microsomes: qHTS cell viability counter screen (AID 1963579). Further: nearly all actives have a fitted effect of over 45% in size. The method, boiled down: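 Seed p53RE-bla cells at 4,000 per well; incubate 5 h at 37 C; add compound, human liver microsomes and NADPH; incubate 16 h at 37 C; add CellTiter-Glo; after 30 min at room temperature, read luminescence.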
Assay [7] can be described thus: p53 small molecule agonists, cell-based qHTS assay with rat liver microsomes: qHTS cell viability counter screen (AID 1963580). Further: nearly all actives have a fitted effect of over 45% in size. In a few lines:
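Counter screen for cytotoxicity under metabolic activation: rat liver microsomes and NADPH, 0.5 mg/mL final each, added with compounds to p53RE-bla HCT-116 cells; 16 h at 37 C, then ATP luminescence read.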

A short description of assay [8]: p53 small molecule agonists, cell-based qHTS assay: qHTS cell viability counter screen (AID 1963581). Further: nearly all actives have a fitted effect of over 45% in size. The method, boiled down: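 Viability was counter-screened in parallel with the p53 agonist reporter by measuring intracellular ATP luminescence in the same HCT-116 p53RE-bla wells after 16 h compound treatment at 37 C.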
The target of assay [9] is 5-hydroxytryptamine receptor 2A (Homo sapiens) (UniProt P28223). The assay can be described thus: 5-hydroxytryptamine receptor 2A (HTR2A) small molecule antagonists, cell-based qHTS assay (AID 1963586). Further: nearly all actives have a fitted effect of over 45% in size. In a few lines: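 CHO cells stably expressing human HTR2A were plated for 18 h at 37 C, then loaded with calcium dye for 1 h. Compounds were preincubated 5 min at room temperature before DOI (4 nM solution) was added. Kinetic fluorescence was read for 3 min.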
Chain of 5-hydroxytryptamine receptor 2A (Homo sapiens) (P28223 whole entry, looked up): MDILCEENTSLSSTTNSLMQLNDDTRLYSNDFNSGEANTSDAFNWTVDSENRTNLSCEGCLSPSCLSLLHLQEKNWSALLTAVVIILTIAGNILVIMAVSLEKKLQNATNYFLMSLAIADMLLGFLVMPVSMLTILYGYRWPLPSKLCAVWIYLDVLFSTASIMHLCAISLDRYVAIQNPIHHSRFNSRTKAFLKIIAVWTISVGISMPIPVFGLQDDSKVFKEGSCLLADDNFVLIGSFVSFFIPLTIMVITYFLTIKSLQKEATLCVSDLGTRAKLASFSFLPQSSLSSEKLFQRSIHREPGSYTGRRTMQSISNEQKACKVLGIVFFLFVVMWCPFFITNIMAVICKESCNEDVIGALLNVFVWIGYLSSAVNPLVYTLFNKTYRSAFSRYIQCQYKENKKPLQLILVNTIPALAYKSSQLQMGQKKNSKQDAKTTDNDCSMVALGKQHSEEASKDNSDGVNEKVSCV

For assay [10] the target is unchanged. The assay can be described thus: 5-hydroxytryptamine receptor 2A (HTR2A) small molecule agonists, cell-based qHTS assay (AID 1963587). Further: nearly all actives have a fitted effect of over 30% in size. Further: potency means the concentration at half of the fitted maximal effect. The method, boiled down: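 HTR2A-CHO cells, plated 18 h at 37 C/5% CO2, dye-loaded 1 h at 37 C; compounds in DMSO added by pin tool (agonist mode). Intracellular calcium flux read as kinetic fluorescence on FDSS over 2 min at 1 s intervals.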

For assay [11], the target named is Muscarinic acetylcholine receptor M1 (Homo sapiens) (UniProt P11229). The assay can be described thus: Cholinergic receptor muscarinic 1 (CHRM1) small molecule antagonists, cell-based qHTS assay (AID 1963588). Further: nearly all actives have a fitted effect of over 40% in size. The method, boiled down: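 Compounds were tested at 15 concentrations in three independent runs. Dye-loaded CHRM1-CHO cells were exposed 5 min at room temperature before stimulation by acetylcholine added at 50nM. Intracellular calcium was read kinetically on FDSS for 3 min.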
Chain of Muscarinic acetylcholine receptor M1 (Homo sapiens) (P11229 whole entry, looked up): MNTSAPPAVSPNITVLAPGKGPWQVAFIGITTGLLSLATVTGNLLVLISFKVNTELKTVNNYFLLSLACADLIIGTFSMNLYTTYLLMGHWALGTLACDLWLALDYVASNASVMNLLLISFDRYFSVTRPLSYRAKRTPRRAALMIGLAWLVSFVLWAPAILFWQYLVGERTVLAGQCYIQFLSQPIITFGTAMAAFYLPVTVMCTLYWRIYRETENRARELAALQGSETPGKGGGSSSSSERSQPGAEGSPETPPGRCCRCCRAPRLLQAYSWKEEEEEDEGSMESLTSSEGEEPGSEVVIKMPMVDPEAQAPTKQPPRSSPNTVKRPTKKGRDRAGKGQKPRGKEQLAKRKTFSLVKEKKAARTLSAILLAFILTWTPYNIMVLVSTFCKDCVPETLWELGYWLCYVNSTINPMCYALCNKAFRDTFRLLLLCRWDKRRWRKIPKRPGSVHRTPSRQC

For assay [12] the target is unchanged. The assay can be described thus: Cholinergic receptor muscarinic 1 (CHRM1) small molecule agonists, cell-based qHTS assay (AID 1963589). Further: nearly all actives have a fitted effect of over 35% in size. In a few lines: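 Cells were plated and incubated 18 h at 37 C/5% CO2, loaded with calcium dye for 1 h at 37 C, then treated with compounds in DMSO. Fluorescence was recorded kinetically at 1 sec intervals.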
Assay [13] is described as follows: cAMP Responsive Elements (CRE) small molecule agonists, cell-based qHTS assay (AID 1963590). In a few lines:
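Cells carrying a CRE-driven beta-lactamase reporter (HEK 293T) are seeded, incubated overnight (18 h), and treated with test compounds for 3 h at 37 C; reporter activity is then detected with a FRET substrate after 2 h at room temperature.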

A short description of assay [14]: cAMP Responsive Elements (CRE) small molecule antagonists, cell-based qHTS assay (AID 1963591; active means well fitted inhibition curve with a large enough effect in the signal ratio in the repeat runs, not every such curve was filed as active; the % refers to the signal ratio). The method, boiled down:
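Cells (CRE-bla HEK 293T, DMEM with 10% dialyzed FBS and 25 mM HEPES) are seeded and incubated 18 h. Compounds are added with NKH477 agonist at 0.25 uM final for 3 h, then FRET substrate for 2 h.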

Assay [15] concerns the target Beta-2 adrenergic receptor (Homo sapiens) (UniProt P07550). The experiment in a line: Adrenergic beta2 receptor (ADRB2) small molecule antagonists, cell-based qHTS assay (AID 1963592). Further: series mostly up to about 92 µM; nearly all actives have a fitted effect of over 50% in size. In a few lines:
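Assay format: CHO-ADRB2 cells, 18-20hr seeding at 37C/5% CO2, then compound plus 1nM isoproterenol agonist mix for 0.5hr RT. Homogeneous time-resolved fluorescence cAMP detection after 1hr, expressed as 665/615 nm ratio.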

For assay [16] the target is unchanged. The assay can be described thus: Adrenergic beta2 receptor (ADRB2) small molecule agonists, cell-based qHTS assay (AID 1963593).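 Further: CHO cells stably overexpressing human ADRB2.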 The method, boiled down: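 CHO cells stably over-expressing ADRB2 were plated overnight at 37C, then dosed with compounds plus a stimulation mix containing 100uM IBMX and 25uM Ro-20-1724 for 0.5hr at room temperature. cAMP was measured by HTRF competition, 1hr.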

Assay [17] has as its target D(2) dopamine receptor (Homo sapiens) (UniProt P14416). The experiment in a line: Dopamine D2 receptor (DRD2) small molecule agonists, cell-based qHTS assay (AID 1963594). Further: nearly all actives have a fitted effect of over 35% in size. In a few lines: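 HEK293 cells stably expressing DRD2 were cultured 24 h at 37 C, then given Ro20-1724 (0.1 mM final) and compounds for 10 min at room temperature. NKH477 (200nM) was then added for 30 min. cAMP was read by HTRF.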

Assay [18] shares this target. The experiment in a line: Dopamine D2 receptor (DRD2) small molecule antagonists, cell-based qHTS assay (AID 1963595; active means well fitted inhibition curve with a large enough effect in the signal ratio in the repeat runs, with a control signal flat; the % refers to the signal ratio). In a few lines:
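Antagonist mode in DRD2-HEK293 cells: after compound addition with 0.1 mM Ro20-1724, cells received quinpirole (12 nM) and NKH477 (200 nM) for 30 min at room temperature; HTRF cAMP read after 1 h detection.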

The values that follow come from PubChem BioAssay (Tox21).

“And” between values parts separate entries of the source, which are not always exact repeats. Identical values can stand only once. Results filed as inconclusive are left out. The source holds several records for some structures; these can differ, active in one and inactive in another. The source made the active and inactive calls. Unless noted, the call rests on the fitted dose curve.

Chain of D(2) dopamine receptor (Homo sapiens) (P14416 whole entry, looked up): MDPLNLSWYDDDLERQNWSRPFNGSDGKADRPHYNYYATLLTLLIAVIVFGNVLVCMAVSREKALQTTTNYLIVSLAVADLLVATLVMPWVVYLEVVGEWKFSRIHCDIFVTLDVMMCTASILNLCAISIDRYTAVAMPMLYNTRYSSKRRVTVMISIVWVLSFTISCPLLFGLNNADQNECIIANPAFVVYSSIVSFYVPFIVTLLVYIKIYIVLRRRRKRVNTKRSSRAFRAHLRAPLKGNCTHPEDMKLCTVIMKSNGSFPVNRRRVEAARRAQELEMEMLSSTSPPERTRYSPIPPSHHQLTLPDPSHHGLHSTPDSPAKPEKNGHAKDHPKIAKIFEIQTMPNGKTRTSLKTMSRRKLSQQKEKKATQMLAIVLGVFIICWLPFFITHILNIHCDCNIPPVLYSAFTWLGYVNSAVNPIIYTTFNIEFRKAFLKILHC
Chain of Gonadotropin-releasing hormone receptor (Homo sapiens) (P30968 whole entry, looked up): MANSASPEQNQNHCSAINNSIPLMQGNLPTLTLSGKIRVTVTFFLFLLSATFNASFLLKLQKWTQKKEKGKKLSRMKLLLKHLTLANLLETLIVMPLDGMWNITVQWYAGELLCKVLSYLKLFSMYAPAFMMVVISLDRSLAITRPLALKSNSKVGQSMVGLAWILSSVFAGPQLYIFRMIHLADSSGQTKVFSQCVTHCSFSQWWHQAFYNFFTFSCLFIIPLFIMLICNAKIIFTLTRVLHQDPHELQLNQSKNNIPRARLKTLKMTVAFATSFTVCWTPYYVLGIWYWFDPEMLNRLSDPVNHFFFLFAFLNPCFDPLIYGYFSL
Chain of Beta-2 adrenergic receptor (Homo sapiens) (P07550 whole entry, looked up): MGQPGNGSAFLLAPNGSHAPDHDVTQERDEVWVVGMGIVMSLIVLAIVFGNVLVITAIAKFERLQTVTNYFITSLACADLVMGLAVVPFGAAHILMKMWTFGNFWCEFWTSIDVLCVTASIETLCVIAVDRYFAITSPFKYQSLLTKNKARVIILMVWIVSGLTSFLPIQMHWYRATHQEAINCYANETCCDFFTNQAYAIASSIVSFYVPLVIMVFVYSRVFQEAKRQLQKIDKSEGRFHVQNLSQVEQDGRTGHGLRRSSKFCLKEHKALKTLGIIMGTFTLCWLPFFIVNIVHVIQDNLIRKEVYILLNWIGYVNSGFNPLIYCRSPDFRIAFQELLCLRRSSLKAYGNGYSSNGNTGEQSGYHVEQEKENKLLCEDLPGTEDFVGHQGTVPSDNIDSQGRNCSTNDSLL

Regarding `CCCN1C=CN(C)C1`, the Potency result in assay [1], in [2], in assay [3], in assay [4], in assay [5] and in [6] was “inactive” throughout. Moreover, the Potency entry in [7], in assay [8], in assay [9], in assay [10], in assay [11] and in [12] was “inactive” each time. Moreover, the Potency entry in assay [13], in [14], in assay [15], in [16], in assay [17] and in assay [18] was “inactive” each time.

As to `Nc1c(S(=O)(=O)O)cc(Br)c2c1C(=O)c1ccccc1C2=O`, the Potency result in [1] was “inactive and 30.6 µM (active)”. Besides, the Potency entry in assay [2], in assay [3], in [4], in [5], in [6] and in assay [7] was “inactive” in each case. Besides, the Potency entry in [8], in assay [9], in [10], in assay [11], in assay [12] and in assay [13] was “inactive” each time. The Potency result in assay [14], in assay [15], in assay [17] and in assay [18] was “inactive” in each case.

`CC(=O)OCc1ccco1`: the Potency result in assay [1], in [2], in assay [3], in [4], in assay [5] and in assay [6] was “inactive” throughout. Also, the Potency entry in assay [7], in assay [8], in [9], in [10], in assay [11] and in assay [12] was “inactive” each time. The Potency entry in assay [13], in assay [14], in assay [15], in assay [17] and in [18] was “inactive” throughout.

Take `Cc1ccc(C(C)C)cc1O`: the Potency entry in assay [1], in assay [2], in assay [3], in assay [4], in assay [5] and in assay [6] was “inactive” each time. The Potency entry in assay [7], in assay [8], in assay [9], in assay [10], in [11] and in assay [12] was “inactive” each time. The Potency result in [13], in assay [14], in [15], in assay [16], in assay [17] and in assay [18] was “inactive” throughout.

On to `N[C@H](Cc1c[nH]c2ccccc12)C(=O)O`, for which the Potency entry in assay [1], in assay [2], in assay [3], in assay [4], in assay [5] and in assay [6] was “inactive” throughout. Further, the Potency result in [7], in assay [8], in assay [9], in assay [11], in assay [12] and in assay [13] was “inactive” each time. In addition, the Potency entry in assay [14], in [15], in assay [16], in [17] and in assay [18] was “inactive” each time. Further, the Potency result in assay [10] is “inactive and 19 µM (active)”.

For `CCCCC(CC)COC(C)=O` (configuration not stated), the Potency result in [1], in [2], in [3], in assay [4], in assay [5] and in assay [6] was “inactive” in each case. Further, the Potency entry in assay [7], in [8], in assay [9], in [10], in [11] and in assay [12] was “inactive” throughout. Further, the Potency result in [14], in assay [15], in assay [16], in assay [17] and in [18] was “inactive” each time.

For the compound `O=C(O)CCCCCCCCCCC(=O)O`, the Potency result in assay [1], in assay [2], in assay [3], in [4], in assay [5] and in [6] was “inactive” in each case. For the same compound, the Potency result in [7], in assay [8], in assay [9], in [10], in assay [11] and in assay [12] was “inactive” throughout. In addition, the Potency result in [15], in assay [16], in [17] and in assay [18] was “inactive” throughout.

As for `CCC/C=C/C=O`, the Potency entry in assay [1], in assay [2], in assay [3], in [4], in assay [5] and in assay [6] was “inactive” in each case. Also, the Potency result in [7], in assay [8], in assay [9], in assay [10], in assay [11] and in [12] was “inactive” in each case. For the same compound, the Potency entry in assay [14], in [15], in assay [16] and in assay [18] was “inactive” each time.
